From PubChem BioAssay (NCATS)
Inconclusive results are not listed. Calls of active or inactive are those of the source. Unless noted, calls come from the whole dose curve; as a rule, active = well fitted curve in the direction sought with a large enough effect; inconclusive = small, poorly fitted or top-dose-only effect, or another doubt; inactive = no such curve, though single readings can be large; an effect the other way counts as inactive or inconclusive.

Legend:
[1] = target: Cellular tumor antigen p53 (Homo sapiens) (UniProt P04637); assay: Primary qHTS for small molecule compounds that upregulate eGFP-tagged delta133p53alpha (in N-terminal) cells. (AID 2060322); conditions: NCI-H358 eGFP-delta133p53alpha fluorescence, 24 h; activation: active compounds read high;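 note: 0% = DMSO vehicle and 100% = reference activator; nearly all actives have a fitted effect of over 75% in size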
Summary of the method: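 NCI-H358 cells pre-induced 24 h with 10 ng/ml doxycycline to express N-terminal eGFP-delta133p53alpha, then dosed 24 h at 37C without doxycycline; fixed, Hoechst-stained, GFP intensity by laser scanning cytometry, normalized to DMSO (0%) and 57.5 uM 5-azacytidine (100%).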

[2] = target: Aldehyde dehydrogenase, mitochondrial (Homo sapiens) (UniProt P05091); assay: qHTS for Inhibitors of the Aldehyde Dehydrogenase Family (ALDH2) Validation screens (AID 2061302; active = well fitted inhibition curve with a large enough effect; title and protocol of this record describe different tests; note: potency is the fitted concentration of half-maximal effect); conditions: ALDH inhibition qHTS; series mostly up to 42.6 µM
[3] = target: Retinaldehyde dehydrogenase 3 (Homo sapiens) (UniProt P47895); assay: qHTS for Inhibitors of the Aldehyde Dehydrogenase Family (ALDH1A3) Validation screen (AID 2061312); conditions: ALDH1A3 enzyme inhibition qHTS validation, fluorescence; series mostly up to 42.4 µM; note: nearly all actives have a fitted effect of over 45% in size; note: potency is the fitted concentration of half-maximal effect
[4] = target: Aldehyde dehydrogenase, mitochondrial (Homo sapiens) (UniProt P05091); assay: qHTS for Inhibitors of the Aldehyde Dehydrogenase Family (ALDH2) Confirmatory screens (AID 2061303; active = well fitted inhibition curve with a large enough effect; title and protocol of this record describe different tests; note: % is set by controls: 0 for no effect and ±100 for the full control effect; nearly all actives have a fitted effect of over 45% in size); conditions: ALDH inhibition qHTS; series mostly up to 45.4 µM
[5] = qHTS for Inhibitors of the Aldehyde Dehydrogenase Family (ALDH1A2, ALDH1A3, ALDH2, ALDH3A1) (AID 2061307); conditions: ALDH inhibition qHTS; series mostly up to 50.3 µM; note: % is set by controls: 0 for no effect and ±100 for the full control effect; nearly all actives have a fitted effect of over 50% in size
[6] = target: Aldehyde dehydrogenase, mitochondrial (Homo sapiens) (UniProt P05091); assay: qHTS for Inhibitors of the Aldehyde Dehydrogenase Family (ALDH2) Primary screen (AID 2061308); conditions: ALDH2 enzyme inhibition qHTS, 1536-well; series mostly up to 56 µM;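 note: plate controls were vehicle for no effect and reference inhibitor for full effect; nearly all actives have a fitted effect of over 55% in size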
[7] = target: Retinaldehyde dehydrogenase 3 (Homo sapiens) (UniProt P47895); assay: qHTS for Inhibitors of the Aldehyde Dehydrogenase Family (ALDH1A3) Confirmatory screens (AID 2061311); conditions: ALDH inhibition qHTS; series mostly up to 46 µM; note: % is set by controls: 0 for no effect and ±100 for the full control effect; nearly all actives have a fitted effect of over 60% in size
[8] = target: Retinal dehydrogenase 2 (Homo sapiens) (UniProt O94788); assay: qHTS for Inhibitors of the Aldehyde Dehydrogenase Family (ALDH1A2) Confirmation screens (AID 2061314); conditions: ALDH1A2 enzyme inhibition qHTS confirmation; series mostly up to 45.9 µM; note: % is set by controls: 0 for no effect and ±100 for the full control effect; nearly all actives have a fitted effect of over 65% in size
[9] = target: Retinaldehyde dehydrogenase 3 (Homo sapiens) (UniProt P47895); assay: qHTS for Inhibitors of the Aldehyde Dehydrogenase Family (ALDH1A3) Primary screen (AID 2061315); conditions: ALDH inhibition qHTS; series mostly up to 56 µM;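 note: plate controls were DMSO vehicle for no effect and reference inhibitor for full effect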
[10] = BET inhibitor-based combinations targeting novel dependencies in MECOM-rearranged (r) AML: OCI-AML3 cell line (AID 2202232); conditions: CellTiter-Glo luminescence, 48 h; Potency: OCI-AML3 viability; series mostly up to 46 µM; note: nearly all actives have a fitted effect of over 35% in size; note: potency is the fitted concentration of half-maximal effect
Summary of the method: (§1)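 Here, 11-point titrations of each agent were applied to 500 seeded cells and incubated 48 hr; CellTiter-Glo signal, scaled against DMSO and empty wells, was integrated as AUC, then Z-scored within the individual line.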

[11] = BET inhibitor-based combinations targeting novel dependencies in MECOM-rearranged (r) AML: MV-4-11 cell line (AID 2202233); conditions: MV-4-11 AML viability, CellTiter-Glo luminescence, 48 h; series mostly up to 46 µM; note: nearly all actives have a fitted effect of over 45% in size; note: potency is the fitted concentration of half-maximal effect
Summary of the method: (§2)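 Normalized to DMSO and empty-well controls, the luminescence data from CellTiter-Glo after 48 hr drug exposure were fitted across 11 concentrations. Reported metrics are area under the dose-response curve and its Z-transformed form.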

[12] = BET inhibitor-based combinations targeting novel dependencies in MECOM-rearranged (r) AML: UCSD-AML1 cell line (AID 2202235); conditions: UCSD-AML1 AML cells viability, CellTiter-Glo, 48 h; series mostly up to 46 µM; note: potency is the fitted concentration of half-maximal effect; nearly all actives have a fitted effect of over 40% in size
Summary of the method: as §2

[13] = BET inhibitor-based combinations targeting novel dependencies in MECOM-rearranged (r) AML: AML-194 cell line (AID 2202237;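 note: plate controls were vehicle wells for no effect and wells without cells for full effect; nearly all actives have a fitted effect of over 40% in size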); conditions: AML-194 (MECOM-r AML) viability, CellTiter-Glo, 48 h; series mostly up to 46 µM
Summary of the method: as §1

[14] = BET inhibitor-based combinations targeting novel dependencies in MECOM-rearranged (r) AML: SET-2 cell line (AID 2202231); conditions: SET-2 AML cells viability, CellTiter-Glo luminescence, 48 h; viability: active compounds read low, concentration not given here; note: potency is the fitted concentration of half-maximal effect; nearly all actives have a fitted effect of over 35% in size
Summary of the method: as §1

[15] = BET inhibitor-based combinations targeting novel dependencies in MECOM-rearranged (r) AML: HNT-34 cell line (AID 2202234); conditions: HNT-34 AML viability, CellTiter-Glo luminescence, 48 h; series mostly up to 46 µM; note: potency is the fitted concentration of half-maximal effect; nearly all actives have a fitted effect of over 35% in size
Summary of the method: as §2

[16] = BET inhibitor-based combinations targeting novel dependencies in MECOM-rearranged (r) AML: AML-191 cell line (AID 2202236; note: potency is the fitted concentration of half-maximal effect; nearly all actives have a fitted effect of over 35% in size); conditions: AML-191 viability, CellTiter-Glo luminescence, 48 h; series mostly up to 46 µM
Summary of the method: as §1

Sequence of Cellular tumor antigen p53 (Homo sapiens) (P04637 whole entry, looked up): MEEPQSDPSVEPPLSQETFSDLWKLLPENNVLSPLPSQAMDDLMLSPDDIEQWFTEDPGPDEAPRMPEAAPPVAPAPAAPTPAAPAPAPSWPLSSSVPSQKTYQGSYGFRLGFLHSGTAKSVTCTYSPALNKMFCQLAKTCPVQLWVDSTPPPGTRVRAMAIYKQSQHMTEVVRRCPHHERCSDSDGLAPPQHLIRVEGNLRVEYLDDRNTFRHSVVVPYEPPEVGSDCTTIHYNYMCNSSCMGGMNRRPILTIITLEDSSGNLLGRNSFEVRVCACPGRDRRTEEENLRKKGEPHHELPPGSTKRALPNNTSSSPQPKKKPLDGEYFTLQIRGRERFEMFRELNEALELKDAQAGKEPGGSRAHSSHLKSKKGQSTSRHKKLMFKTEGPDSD

OC1CCCCC1N1CCC(c2ccccc2)CC1 (centres undefined)
inactive: activation [1] -21.4% | Potency [2] | Potency [3]

NCc1cc(=O)[nH]o1
inactive: activation [1] 11.2% | Potency [2] | Potency [3]

COc1ccc2c(c1)c(CCN(C)C)cn2S(=O)(=O)c1ccccc1
inactive: activation [1] 7.16% | Potency [4] | Potency [5] | Potency [6] | Potency [7] | Potency [3] | Potency [8] | Potency [9]

COc1ccc2c(c1)C13CCCCC1C(C2)N(C)CC3 (centres undefined)
inactive: activation [1] -0.635% | Potency [2] | Potency [3]

C=CCN1CC[C@]23CCCCC2[C@H]1Cc1ccc(O)cc13 (some centres undefined)
inactive: activation [1] -35.3% | Potency [2] | Potency [3]

O=C(O)[C@@H]1CCN1
inactive: activation [1] -48.2% | Potency [2] | Potency [3]

NC(=O)c1cc(N2CC2)c([N+](=O)[O-])cc1[N+](=O)[O-]
inactive: activation [1] -14.9% | Potency [2] | Potency [3]

COc1ccc2[nH]c3c(c2c1)CCNC3
inactive: activation [1] -23.5% | Potency [2] | Potency [3]

CC(=O)c1c(O)c(C)c(O)c(Cc2c(O)c3c(c(C(=O)/C=C/c4ccccc4)c2O)OC(C)(C)C=C3)c1O
active: Potency [2] 8.91 µM | Potency [12] 4.17 µM
inactive: activation [1] -54.1% | Potency [10] | Potency [11] | Potency [13]

NCCc1c[nH]c2ccc(C(N)=O)cc12
inactive: activation [1] -19.7% | Potency [2] | Potency [3]

C[C@@H]1O[C@@H](O[C@H]2C[C@@H](O)[C@]3(CO)[C@@H]4C(CC[C@]3(O)C2)[C@@]2(O)CC[C@H]([C@@H]3COC(=O)C3)[C@@]2(C)C[C@H]4O)[C@H](O)[C@H](O)[C@H]1O (some centres undefined)
inactive: activation [1] -50% | Potency [2] | Potency [3]

C[N+]1(C)CCc2cc3c(cc2[C@H]1[C@@H]1OC(=O)c2c1ccc1c2OCO1)OCO3
inactive: activation [1] -3.8% | Potency [2] | Potency [3]

O=C1CCCN1CC#CCN1CCCC1
inactive: activation [1] -14.5% | Potency [2] | Potency [3]

COC[C@H]1OC(=O)c2coc3c2[C@@]1(C)C1=C(C3=O)C2CCC(=O)[C@@]2(C)C[C@H]1OC(C)=O (some centres undefined)
active: Potency [3] 7.08 µM | Potency [14] 18.6 µM | Potency [10] 7.42 µM | Potency [11] 5.25 µM | Potency [15] 5.9 µM | Potency [12] 5.9 µM | Potency [16] 6.61 µM
inactive: activation [1] -11.7% | Potency [2]

O=C1NCN(c2ccccc2)C12CCN(CC1COc3ccccc3O1)CC2 (centres undefined)
inactive: activation [1] -13.1% | Potency [2] | Potency [3]
